Screens from PubChem BioAssay.
RGS4 inhibitor – Inhibitors of Regulator of G Protein Signaling (RGS) 4: qHTS; Potency, µM (top dose mostly 114 µM), for the others: at the highest dose activity change, negative = inhibition, actives largely listed as inhibitors; actives 0.039% (n = 390,000); Transcreener GDP fluorescence polarization, RGS4-accelerated GTP hydrolysis; note: potency is the fitted concentration of half-maximal effect; % is set by controls: 0 for no effect and ±100 for the full control effect; nearly all actives have a fitted effect of over 75% in size
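MLSMR compounds (23 nl, pin-transferred) preincubated 10 min at room temperature with a 500nM (2x) first reagent, then RGS4 at 900nM (2x) plus Transcreener GDP mix added; fluorescence polarization (620/688 nm) read before and after 90 min at 30 °C.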
DRD3 antagonist – qHTS of D3 Dopamine Receptor Antagonist: qHTS. D3R cells, DiscoveRx beta-arrestin luminescence, antagonist mode; hits give low values. max response, negative = inhibition, %. actives 2.5% (n = 360,000). AID 652054, 2013; in the data active = max response below about -50%; inconclusive = no clear call, values can overlap the other calls; note: % is set by controls: 0 for no effect and ±100 for the full control effect
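Cells expressing the human receptor were seeded at 1500 cells/well, incubated overnight at 37 degrees C in 5% CO2, then exposed to library compounds with dopamine controls for 90 minutes at 37 degrees C before luminescent detection.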
PTHR1 ag – qHTS for PTHR1 Agonists: Primary Screen; HEK293 GP2 PTHR1 cells, GloSensor cAMP luminescence, 1 h; Potency, µM (doses to about 115 µM), inactives show top-dose activation, hits mostly activators; actives 0.075% (n = 410,000); AID 743266, 2014; note: potency is the fitted concentration of half-maximal effect; nearly all actives have a fitted effect of over 55% in size
Target sequence (Q03431 whole entry, looked up): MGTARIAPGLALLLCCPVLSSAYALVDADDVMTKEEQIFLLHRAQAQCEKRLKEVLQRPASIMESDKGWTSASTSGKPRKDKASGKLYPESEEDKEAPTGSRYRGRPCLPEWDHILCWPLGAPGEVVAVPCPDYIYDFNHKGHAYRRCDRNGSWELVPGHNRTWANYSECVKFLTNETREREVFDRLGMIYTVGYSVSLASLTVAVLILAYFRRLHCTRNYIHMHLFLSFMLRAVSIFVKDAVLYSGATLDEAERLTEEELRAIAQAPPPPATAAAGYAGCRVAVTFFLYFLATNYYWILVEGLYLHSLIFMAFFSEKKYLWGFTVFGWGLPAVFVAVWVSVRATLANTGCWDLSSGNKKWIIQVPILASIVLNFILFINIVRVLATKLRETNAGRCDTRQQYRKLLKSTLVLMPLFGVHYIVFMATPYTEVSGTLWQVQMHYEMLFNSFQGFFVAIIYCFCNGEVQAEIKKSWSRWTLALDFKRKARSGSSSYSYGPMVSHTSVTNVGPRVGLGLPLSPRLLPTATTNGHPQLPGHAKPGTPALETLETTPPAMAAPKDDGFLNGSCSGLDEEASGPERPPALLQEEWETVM
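HEK-293-derived GP2 cells expressing PTHR1 and a GloSensor cAMP reporter, 3,000/well, plated overnight, given luciferin plus IBMX (each 0.5 mM as added) for 1 h at 37 °C, then compound for 1 h at 37 °C. Luminescence was read after 15 min at room temperature.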
DRD3 agonist – qHTS of D3 Dopamine Receptor Agonist: qHTS; D3R DiscoveRx beta-arrestin cells, luminescence, 90 min; max activation, %; actives 0.58% (n = 410,000); AID 652048, 2013; in the data active = max activation above about 30%; note: 0% is about no effect
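Cells at 1500/well, incubated overnight, then treated with pinned compounds (dopamine as control) for 90 min at 37 degrees C. DiscoveRx reagent added for 30 - 60 minutes at room temperature; luminescence read.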
BRCA1 expr up – qHTS Assay to Identify Small Molecule Activators of BRCA1 Expression | MCF7-BRCA1-FFLuc reporter, luminescence, 48 h; response scale: scaled: vehicle 0%, 10 µM genistein 100% | Potency, µM (top dose mostly 46.1 µM), without a hit: top-dose activation, usual class: activators | actives 1.1% (n = 380,000); note: potency is the fitted concentration of half-maximal effect; nearly all actives have a fitted effect of over 80% in size
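Compounds are tested at multiple concentrations on MCF7 BRCA1-luciferase reporter cells seeded at 2000 per well; after 48 h, a single luminescence end-point is taken and curves fitted to the normalized data.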
B2AR arrestin – qHTS assay of beta-arrestin-biased ligands of beta2-adrenergic receptor; actives 0.02% (n = 330,000); AID 492947, 2010; beta-arrestin recruitment to beta2AR, cell-based reporter; Potency, µM (doses to about 46.1 µM), for the others: at the top dose activation, actives largely listed as activators; Beta-2 adrenergic receptor (Homo sapiens), P07550;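 note: potency is the fitted concentration of half-maximal effect; 0% = DMSO controls and full agonism = EC100 isoproterenol or metaproterenol; nearly all actives have a fitted effect of over 65% in size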
* = called active by the depositor; i = inactive; ? = inconclusive; . = no result given; ! = not confirmed by another sample; [ ] = remark or other dose. Compounds with a hit are over-represented: about 3.7% of the library has one in this group of screens. Unless noted, calls come from the whole dose curve; as a rule, active = well fitted curve in the direction sought with a large enough effect; inconclusive = small, poorly fitted or top-dose-only effect, or another doubt; inactive = no such curve, though single readings can be large; an effect the other way counts as inactive or inconclusive.

SMILES | RGS4 inhibitor | DRD3 antagonist | PTHR1 ag | DRD3 agonist | BRCA1 expr up | B2AR arrestin
Cc1ccc(C)c(OCC(=O)NNC(=O)CCN2CCN(c3ccccc3)CC2)c1 | -11% | -71* | i | -6 | -20% | 0%
O=C(N/N=C/c1cccc2ccccc12)c1cccs1 | -2% | -12 | -2% | -11 | 4µM* | 0%
COc1cc(C2C(C(=O)c3ccco3)=C(O)C(=O)N2c2cc(C)on2)cc(Br)c1O (stereo not given) | -16% | -73* | i | -13 | 20% | 0%
O=C(CCN1C(=O)C2C3C=CC(C3)C2C1=O)N1CCN(c2ccccc2F)CC1 (stereo not given) | 8% | 17 | -29% | 2 | -2% | 0%
COc1ccc(-c2ccc3oc(-c4ccc(OC)cc4)c(-c4ccc(OC)cc4)c3c2)cc1 | -14% | 15 | -15% | 72* | 0% | .
COC(=O)c1sc(N)c(C(=O)OC)c1COC(=O)c1c(C)noc1C | -10% | -69* | -38%[57.5 µM] | -64 | -81% | 0%
Cc1ccc2nc(N(CCCN(C)C)C(=O)c3ccc(Br)s3)sc2c1 | 1% | -53* | -5% | -10 | -18% | 1%
NC(=O)[C@@H]1C[C@]2(NC(=O)NC2=O)c2cc(F)ccc2O1 | . | . | . | -1 | . | .
C=CC1=C2C=C(C3CC3)N(CC3CC3)C=C2C(=O)C(C)(OC(=O)c2ccco2)C1=O (stereo not given) | -22% | 0 | -5% | -8 | 9% | .
CCn1c2ccccc2c2cc(CNCCCN3CCOCC3)ccc21 | -2% | -100* | i | -8 | -11% | -4%
O=C(Cn1cc(SCc2ccc(C(F)(F)F)cc2)c2ccccc21)N1CCOCC1 | 2% | . | -43% | -8 | . | .
Cn1cc(C(=O)N/N=C/c2ccc3c(c2)OCO3)c2ccccc21 | -17% | 23 | -15% | -6 | 53% | 0%
O=C(CNS(=O)(=O)c1ccc(Br)s1)N1CCN(c2ccc(F)cc2)CC1 | -38% | -1 | ? | -6 | -35% | 0%
Nc1nc2ccccc2n1/N=C/c1ccc2c(c1)OCO2 | -12% | 5 | -12% | 13 | 5.6µM* | 0%
CNc1nc(C)c(C(=O)OCC(=O)OC)s1 | 9% | 14 | i | 1 | 3% | 0%
Cc1ccccc1NC(=O)CCN1C(=O)c2ccccc2Sc2ncccc21 | -12% | . | 16% | -23 | . | .
O=C(Nc1ccc(N2CCOCC2)c(Cl)c1)c1ccccc1F | -3% | 5 | -27%[57.5 µM] | -10 | ? | -1%
Cc1ccc(N/N=C(\C#N)C(=N)N2CCCCC2)cc1 | 12% | -14 | -85% | -8 | ? | 0%
COc1ccc(OC)c(CN2CCCCCC2)c1 | 14% | 0 | 0% | -9 | -20% | 0%
Cc1ccc(OCC(=O)N(Cc2sccc2C)C2CCS(=O)(=O)C2)cc1 (stereo not given) | 0% | . | -12% | -3 | . | .
COc1ccc(N2CC(O)(c3ccc(F)cc3)[N+]3=C2CCCC3)cc1 (stereo not given) | -1% | ? | i | 1 | -7% | 0%
N#C/C(=C\c1ccc(N2CCOCC2)o1)C(=O)NC1CCCCC1 | -17% | -5 | i | -1 | ? | -1%
Nc1nc(-c2ccccc2)cs1 | -35% | 7 | -5%[57.5 µM] | -2 | 101% | 0%
COc1ccc(Br)cc1/C=N/Nc1cccc(C(=O)O)c1 | -30% | 10 | i | -3 | ? | 0%
COc1ccc(NC(=S)NC(=O)c2ccccc2)cn1 | -28% | 2 | -8% | 1 | 11µM* | 0%
SMILES | RGS4 inhibitor | DRD3 antagonist | PTHR1 ag | DRD3 agonist | BRCA1 expr up | B2AR arrestin
CCCCN(C)Cc1cc(=O)oc2cc3c(cc12)CCCC3 | ? | -91* | -15% | -47 | 9% | 7%
COc1ccc(NC(=O)c2oc3ccccc3c2NC(=O)Cc2ccc(F)cc2)c(OC)c1 | -11% | . | i | 1 | 6% | .
Cc1c(C(=O)NN2CCCCC2)nn(-c2ccc(Cl)cc2Cl)c1-c1ccc(I)cc1 | 30µM*! | . | . | . | . | 0%
CC(C)(C)c1ccc(CN2N=Nc3ccccc3S2(=O)=O)cc1 | ? | -93* | -4%[57.5 µM] | 3 | -62% | 0%
CCc1c(C)sc2nc(C(C)C)nc(SCC(=O)N3CCc4ccccc4C3)c12 | -25% | 58 | -31% | 50* | -80% | 0%
CCOC(=O)N(C)C[C@H]1OCc2cnnn2CCCC(=O)N([C@@H](C)CO)C[C@@H]1C | . | 2 | -16% | -5 | 6% | .
CCOC(=O)N1CCC2(CC1)OC(=O)C(C)=C2C(=O)NCc1ccc(C)cc1 | 10% | . | i | 6 | . | .
CC(=O)Nc1ccc(NC(=S)NC(=O)/C=C/c2ccco2)cc1 | ? | -19 | i | -2 | -26% | -1%
COc1ccc2oc(=O)c(-c3csc(/C(C#N)=C/c4ccc(F)cc4)n3)cc2c1 | -12% | . | 24% | 2 | . | .
CC(=O)OC(COc1ccccc1)Cn1cnc2cc(C)c(C)cc21 (stereo not given) | -2% | -59* | -87% | 0 | -15% | 0%
CCN1CCN(c2sc(S(=O)(=O)CC)nc2S(=O)(=O)c2ccc(C)cc2)CC1 | . | -80* | i | -8 | -34% | .
CC(C)(C)OC(=O)C[C@@H]1C/C=C\C[C@@H](CC(=O)NCCO)C(=O)NC[C@@H](c2ccccc2)OC1=O | 7% | -63* | i | -7 | 2% | 0%
CN1C(=O)C(C)(C)c2cc(S(=O)(=O)NCc3ccc(C(=O)Nc4ccc(Cl)cc4)cc3)ccc21 | 0% | . | -51% | 12 | . | .
O=C(Nc1ccc(N2CCN(C(=O)c3ccccc3)CC2)c(Cl)c1)c1ccco1 | -17% | 18 | -22%[57.5 µM] | 5 | -50% | 0%
COc1ccc(NC(=O)C(=O)NCCN2CCN(C(=O)c3ccco3)CC2)cc1 | 19% | 9 | i | 56* | -22% | 0%
Oc1ccc(-c2c(-c3ccsc3)sc3ccccc23)cc1 | 20% | 39 | -26% | 36* | -16% | -2%
CCn1c(-c2cc(Br)cc(OC)c2O)nc2cc(S(=O)(=O)N(C)C)ccc21 | -7% | -5 | -27% | 37* | -36% | 0%
COc1cc(C)ccc1OCc1cc(C(=O)NC(c2ccccn2)C(F)(F)F)no1 (stereo not given) | . | -7 | -54% | 2 | -17% | .
CC(C)n1nc(-c2cc3cc(O)ccc3[nH]2)c2c(N)ncnc21 | . | . | . | -12 | . | .
